# G9a inh – qHTS Assay for Inhibitors of Histone Lysine Methyltransferase G9a; G9a H3K9 monomethylation, AlphaScreen, 2 h; Histone-lysine N-methyltransferase EHMT2 (Homo sapiens), Q96KQ7; Potency, µM (top dose mostly 102 µM), without a hit: at the highest dose activity, negative = inhibition, most hits filed as inhibitors; AID 504332, 2011; 8.8% of 350,000 active; further: potency means the concentration at half of the fitted maximal effect; nearly all actives have a fitted effect of over 75% in size
# Target sequence (Q96KQ7 913-1193 limits assumed): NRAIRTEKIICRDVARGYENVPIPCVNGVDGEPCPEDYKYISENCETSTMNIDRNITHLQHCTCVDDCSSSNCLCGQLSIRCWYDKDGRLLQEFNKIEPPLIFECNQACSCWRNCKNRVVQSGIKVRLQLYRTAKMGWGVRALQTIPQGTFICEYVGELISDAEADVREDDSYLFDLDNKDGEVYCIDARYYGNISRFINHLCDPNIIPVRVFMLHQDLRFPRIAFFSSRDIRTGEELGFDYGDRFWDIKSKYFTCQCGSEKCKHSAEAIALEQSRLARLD
#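 Chemiluminescent proximity detection of H3K9 monomethylation, read after 10 min bead incubation in the dark. Reaction: 20 nM G9a, 500 nM biotin-H3K9 peptide, 20 uM SAM cofactor, 2 h, room temperature, following 15 min enzyme-compound preincubation.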
# Sfp inh – qHTS Assay for Inhibitors of Bacillus subtilis Sfp phosphopantetheinyl transferase (PPTase); 4'-phosphopantetheinyl transferase ffp (Bacillus subtilis), Q9F4F7; Biochemical Sfp PPTase activity, qHTS; Potency, µM, without a hit: largest response in the series, negative = inhibition, hits mostly inhibitors; 3.5% of 310,000 active;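 further: the enzyme is Sfp with the accession as filed and its product quenches rhodamine fluorescence; potency means the concentration at half of the fitted maximal effect; 0% = enzyme reaction without inhibitor and -100% = no enzyme wells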
#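 Compounds were incubated with enzyme (final 15 nM) for 15 min at room temperature before substrate addition started the reaction. Fluorescence at 525 nm excitation, 598 nm emission was recorded immediately and after 30 minutes.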
# PLK1 PBD block – qHTS for Inhibitors of PLK1-PDB (polo-like kinase 1 - polo-box domain): Primary Screen. Potency, µM, inactives show max response, negative = inhibition, hits mostly inhibitors. 2.8% of 360,000 active. Plk1 PBD binding of FITC phosphopeptide, fluorescence polarization. Serine/threonine-protein kinase PLK1 (Homo sapiens), P53350; further: potency means the concentration at half of the fitted maximal effect; series mostly up to about 57 µM; nearly all actives have a fitted effect of over 65% in size
# VDR inhibitor – Inhibitors of the vitamin D receptor (VDR): qHTS; VDR-SRC2-3 peptide fluorescence polarization, 2 h; 0.93% of 400,000 active; Potency, µM, for the others: max response, negative = inhibition, hits mostly inhibitors; Vitamin D3 receptor (Homo sapiens), P11473; further: potency means the concentration at half of the fitted maximal effect
# Target sequence (P11473 whole entry, looked up): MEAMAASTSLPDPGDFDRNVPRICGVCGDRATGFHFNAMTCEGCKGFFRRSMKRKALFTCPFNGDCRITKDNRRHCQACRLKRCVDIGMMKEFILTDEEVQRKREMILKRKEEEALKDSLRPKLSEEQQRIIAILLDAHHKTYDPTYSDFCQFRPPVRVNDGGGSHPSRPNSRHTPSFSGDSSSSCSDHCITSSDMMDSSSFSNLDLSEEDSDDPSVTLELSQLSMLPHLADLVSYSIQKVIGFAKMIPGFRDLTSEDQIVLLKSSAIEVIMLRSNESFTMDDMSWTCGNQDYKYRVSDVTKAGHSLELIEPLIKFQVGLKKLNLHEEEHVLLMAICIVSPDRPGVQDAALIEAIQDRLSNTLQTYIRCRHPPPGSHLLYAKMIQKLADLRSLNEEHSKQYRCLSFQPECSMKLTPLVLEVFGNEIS
#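 The screen uses fluorescence polarization to detect compounds that interfere with recruitment of the SRC2-3 coactivator peptide to VDR; plates are read after 2 h at room temperature.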
# CCT chaperon mod – High-Throughput Screening for Modulators of Cytosolic Chaperonin Activity; AID 651819, 2012; purified chaperonin ATPase assay, HTRF ADP detection, 30 min; 0.3% of 360,000 active; activity change, % (test concentration not listed), hits read low; in the data active means activity change below about -30%
#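 Nucleotide hydrolysis assay: TRiC at 20–40 nM final (set by batch activity) with 10 uM ATP, 30 min at 37 °C, in presence of 76 uM compound. Detection by competitive ADP HTRF, 30 min ambient.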
# Mm-Cpn inhibitor – Inhibitors of TCP-1 ring complex (TRiC) of Methanococcus maripaludis (MmCpn): qHTS | Chaperonin Mm-Cpn (Methanococcus maripaludis) | purified Mm-Cpn ATPase, ADP Transcreener TR-FRET | Potency, µM (doses to about 76.9 µM), inactives show at the highest dose activity, negative = inhibition, actives largely listed as inhibitors | 0.031% of 330,000 active | AID 504842, 2011; further: potency means the concentration at half of the fitted maximal effect; nearly all actives have a fitted effect of over 80% in size
#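 Purified archaeal chaperonin (25 nM final) was preincubated with compound for 10 min at 37°C, then ATP (10 uM final) was added for 30 min at 37°C in Tris pH 7.4/KCl/MgCl2/DTT buffer. ADP was quantified by HTRF Transcreener TR-FRET.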
# * hit, by the source's call; u = inconclusive; x = no result shown; [ ] = remark or other dose. Shown are actives, neighbours in structure and some others; about 10% of the full set was active somewhere. Unless noted, the call rests on the fitted dose curve; in most records, active means well fitted curve in the direction sought with a large enough effect; inconclusive means small, poorly fitted or top-dose-only effect, or another doubt; inactive means no such curve, though single readings can be large; an effect the other way counts as inactive or inconclusive. Unless noted, on the % scale 0 is the no-effect control and ±100 the full control effect.
SMILES,G9a inh,Sfp inh,PLK1 PBD block,VDR inhibitor,CCT chaperon mod,Mm-Cpn inhibitor
CCn1c(SCc2ccc(Cl)cc2)nnc1-c1ccccc1,20%[59 µM],5%,27µM*,-19%,-1,-2%
COc1ccc2[nH]c(=O)c(CN(CC3CCCO3)C(=S)Nc3cccc(C)c3)cc2c1 (stereo not given),x,56µM*,1%,13%,3,3%
C/C(=N\NC(=O)c1cccc(F)c1)c1ccc(NC(=O)Cc2ccccc2)cc1,24%,6%,-1%,-3%,-1,2%
Cc1cccc(N2CCN(C(=O)c3c(C)oc4ncnc(N5CCCCC5)c34)CC2)c1C,-45%[59 µM],x,x,15%,x,x
CC(C)NC(=O)C1CCC(Cn2c(=O)c3sccc3n(CC(=O)N3CCCC3)c2=O)CC1 (stereo not given),9%[59 µM],x,x,-3%,x,x
Cc1cccc(N2C(=O)C(Cl)=C(N3CCOCC3)C2=O)c1,u,3.5µM*,-13%,u,-1,1%
CCN(CC)c1cc(Cl)c2nonc2c1N,32µM*,-4%,-13%,-10%,-3,1%
O=C(C[n+]1ccc(C(=O)N/N=C/c2ccc(O)cc2)cc1)c1ccccc1,14µM*,u,-4%,-12%,-3,-3%
COCCCNC(=O)CSc1nc2cc3c(cc2c(=O)n1CCCCCC(=O)NCCc1ccc(OC)c(OC)c1)OCO3,4%[59 µM],x,x,16%,x,x
Cc1cc(C)nc(SCC(=O)N/N=C/c2cc(C)n(-c3ccccc3C)c2C)n1,50µM*,-23%,-11%,-8%,-1,1%
CC(=O)Nc1ccc(NC(=O)COC(=O)c2c3c(nc4ccccc24)CCN(Cc2ccccc2)C3)cc1,50µM*,4%,-22%,u,-3,-2%
CCOc1cccc(C(=O)c2ccc(O)c(O)c2O)c1,u,-79%,x,u,x,x
CCCCn1c(N)c(N(CCC(C)C)C(=O)C2CCCN(C(=O)c3ccc(Cl)cc3)C2)c(=O)[nH]c1=O (stereo not given),40µM*,x,-4%,-25%,-2,-1%
COc1cc(CN2CCN(Cc3ccc(SC)cc3)CC2)cc(OC)c1O,7.9µM*,56µM*,-8%,27%,-1,3%
CCC(Sc1nc(C)cc(=O)[nH]1)C(=O)Nc1nc(-c2ccccc2)cs1 (stereo not given),-24%[2.33 µM],-3%,u,5%,1,1%
Nc1nc(Sc2c([N+](=O)[O-])cc(C(F)(F)F)cc2[N+](=O)[O-])n[nH]1,x,u,2.4µM*,32µM*,0,-6%
CCc1nn2c(=O)cc(COC(=O)c3cccc(NC(=O)c4cccs4)c3)nc2s1,13%[59 µM],x,x,13%,x,x
O=C(COc1ccccc1)NCCSCc1ccccc1Cl,-10%[0.501 µM],-14%,-6%,9%,0,-2%
Cc1cc(C)n(CCc2nc3c4ccccc4nc(N4CCN(c5ccccc5)CC4)n3n2)n1,9%[59 µM],x,x,-9%,x,x
Cc1ccc(C(=O)C[n+]2cc(Br)cc(Br)c2)cc1[N+](=O)[O-],50µM*,-4%,-22%,-7%,-4,-1%
C#CCOCCOCCOCCNc1nc(N2CCN(C(=O)[C@H]([C@@H](C)CC)n3cc(CCCN=C(N)N)nn3)CC2)nc(N2CCN(C(=O)[C@H]([C@@H](C)CC)n3cc(CCC(=O)O)nn3)CC2)n1,x,x,-2%,-24%,-1,x
OC(CNc1ccccc1)Cn1ccc2ccccc21 (stereo not given),32µM*,-29%,-3%,-7%,1,-1%
CCOC(=O)c1c(C)c(C(=O)NCc2ccc(Cl)cc2)c(C)n1CC,0%[59 µM],x,x,6%,x,x
Oc1c(Br)cc(Br)cc1/C=N/Nc1ccc(Cl)nn1,24%[2.33 µM],-4%,-9%,-13%,-1,0%
O=C(NCCN1CCN(c2ccccc2)CC1)Nc1ccc(Cl)cc1,-1%,10%,4%,-13%,-1,3%
SMILES,G9a inh,Sfp inh,PLK1 PBD block,VDR inhibitor,CCT chaperon mod,Mm-Cpn inhibitor
Cc1ccc(S(=O)(=O)N2CCN(c3nc(C)nc4sc(C)c(C)c34)CC2)cc1,6%[59 µM],0%,x,x,x,-8%
COc1cc(C2CC(=O)Nc3c2c(=O)n(C)c(=O)n3C)cc(OC)c1OC (stereo not given),11%[59 µM],x,x,7%,x,x
Fc1ccc(-c2csc(Nc3ccccn3)n2)cc1,79µM*,-13%,0%,6%,-1,3%
Cc1ccc(C)c(N2CCN(C(=O)c3cc4cc5ccc(C)cc5nc4o3)CC2)c1,4%[59 µM],x,x,-17%,x,x
CCCCN(C)C(=O)CSc1nc2ccccc2nc1Cc1ccc(C)cc1,18%[59 µM],x,x,12%,x,x
CN1CCN(c2ncnc3ccc(-c4ccccc4C(F)(F)F)cc23)CC1,-4%[0.501 µM],u,x,-29%,x,x
NC(=O)N/N=C/c1c(Sc2nnnn2-c2ccccc2)nc2ccccn2c1=O,50µM*,-23%,-5%,-10%,-2,-3%
O=C(O)c1cccc(N2C(=O)CSC2=S)c1,u,3%,-12%,3%,-1,-1%
O=C1C=C(Nc2cccnc2)c2ccccc2C1=O,x,x,-12%,-21%,-2,x
CC1(C)CC(=O)C2=C(C1)O[C@@]1(c3ccsc3)Cc3cc(C#N)ccc3C2O1,-12%[2.33 µM],-2%,x,x,x,-1%[15.4 µM]
Cc1nnc(SCC2=C(C(=O)O)N3C(=O)C(NC(=O)C(C)n4nc(C(F)(F)F)cc4C)C3SC2)s1 (stereo not given),u,u,-23%,-8%,0,0%
CCOC(=O)c1sc(=S)n(C)c1NC(=O)c1ccccc1,2.8µM*,14µM*,7.5µM*,79µM*,-1,-2%
O=C(O)[C@H](Cc1ccccc1)NC(=O)N1CCCCCC1,12%,10%,2%,0%,-2,1%
Cn1c(Sc2ccc(C(=O)O)cc2[N+](=O)[O-])nnc1-c1ccccc1,1%[59 µM],10%,4.2µM*,79µM*,0,-1%
COc1ccc(C(=O)NC(=S)Nc2ccccc2[N+](=O)[O-])cc1OC,u,89µM*,-11%,5%,0,-3%
COc1ccc(CNc2ncnc3cc(Cl)ccc23)cc1OC,9%,5%,-6%,-10%,-2,4%
CCN(CC)S(=O)(=O)c1ccc(N2CCOCC2)c(NC(=O)c2cc3ccccc3o2)c1,x,x,-1%,x,-3,x
CN(NC1CC(=O)N(c2ccccc2)C1=O)c1ccccc1 (stereo not given),u,45µM*,-14%,13%,3,1%
CN(C)c1nc(N)c(C(=O)Nc2cccnc2)nc1Cl,x,-15%,x,x,x,x
O=C(Nc1cccc(Cl)c1)N1CCN2C(=O)c3ccccc3C12c1ccccc1 (stereo not given),14%[59 µM],17%,12µM*,-14%,0,1%[15.4 µM]
CCOC(=O)c1sc(NC(=O)CSc2n[nH]c(-c3ccccc3)n2)c(C#N)c1C,u,7.1µM*,3.8µM*,-22%,2,0%

# Source: PubChem
